PubChem BioAssay AID1159580 (chemical genetic matrix, 2015)
Hit rate of the full screen: of about 5,500 compounds, about 2,000 (36%) were called active. Inconclusive results (about 18%) are left out. No stated cut-off is given here; in the data, active means normalized growth mostly below about 0.91 (no sharp cut-off); inconclusive means no clear call, values can overlap the other calls; inactive means mostly above about 0.92. Some of the results follow.

Experiment: chemical genetic growth profiling, strain panel (AID 1159580);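 further: tested at 20 µM; growth read once vehicle control cultures reached saturation at 30 °C; 1 = growth at the plate median or of vehicle wells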
Conditions: growth OD

Measured: normalized growth

CC(=O)C1CCC2C3CCC4C[C@H](O)CCC4(C)C3C[C@H](O)C12C (some centres not stated)
inactive: S. cerevisiae deletion strains, locus YJL187C, strain SWE1, stronger effect = lower value 0.965 | S. cerevisiae deletion strains, locus YJR066W, strain TOR1, stronger effect = lower value 0.923 | S. cerevisiae deletion strains, locus YKL009W, strain mrt4, stronger effect = lower value 1.02 | S. cerevisiae deletion strains, locus YKL068W, stronger effect = lower value 0.992 | S. cerevisiae deletion strains, locus YKL085W, strain MDH1 (second series), stronger effect = lower value 0.987 | S. cerevisiae deletion strains, locus YKL085W, strain MDH1, stronger effect = lower value 0.987 | S. cerevisiae deletion strains, locus YKL160W, strain elf1, stronger effect = lower value 0.964 | S. cerevisiae deletion strains, locus YKR001C, strain vps1, stronger effect = lower value 1.04 | S. cerevisiae deletion strains, locus YKR026C, strain gcn3, stronger effect = lower value 0.962 | S. cerevisiae deletion strains, locus YKR091W, strain srl3, stronger effect = lower value 0.972 | S. cerevisiae deletion strains, locus YLL001W, strain dnm1, stronger effect = lower value 0.98 | S. cerevisiae deletion strains, locus YLL026W, stronger effect = lower value 0.968 | S. cerevisiae deletion strains, locus YLL041C, strain sdh2, stronger effect = lower value 0.963 | S. cerevisiae deletion strains, locus YLR027C, strain aat2, stronger effect = lower value 0.985 | S. cerevisiae deletion strains, locus YLR039C, strain RIC1, stronger effect = lower value 1.21 | S. cerevisiae deletion strains, locus YLR058C, strain SHM2, stronger effect = lower value 1.05 | S. cerevisiae deletion strains, locus YLR102C, strain apc9, stronger effect = lower value 1.01 | S. cerevisiae deletion strains, locus YLR113W, strain HOG1, stronger effect = lower value 1.12 | S. cerevisiae deletion strains, locus YLR221C, strain rsa3, stronger effect = lower value 0.984 | S. cerevisiae deletion strains, locus YLR258W, strain gsy2, stronger effect = lower value 0.962 | S. cerevisiae deletion strains, locus YLR262C, strain YPT6 (second series), stronger effect = lower value 0.991 | S. cerevisiae deletion strains, locus YLR262C, strain YPT6, stronger effect = lower value 1.19 | S. cerevisiae deletion strains, locus YLR268W, strain sec22, stronger effect = lower value 1.02 | S. cerevisiae deletion strains, locus YLR320W, strain mms22, stronger effect = lower value 0.99 | S. cerevisiae deletion strains, locus YLR330W, strain CHS5, stronger effect = lower value 1.03 | S. cerevisiae deletion strains, locus YLR342W, strain FKS1, stronger effect = lower value 0.977 | S. cerevisiae deletion strains, locus YLR357W, strain rsc2, stronger effect = lower value 0.98 | S. cerevisiae deletion strains, locus YLR370C, strain arc18, stronger effect = lower value 0.98 | S. cerevisiae deletion strains, locus YLR371W, strain rom2, stronger effect = lower value 1.02 | S. cerevisiae deletion strains, locus YLR384C, strain iki3, stronger effect = lower value 0.97 | S. cerevisiae deletion strains, locus YLR418C, strain cdc73, stronger effect = lower value 1.07 | S. cerevisiae deletion strains, locus YML016C, strain PPZ1, stronger effect = lower value 1.03 | S. cerevisiae deletion strains, locus YML032C, strain rad52, stronger effect = lower value 1.01 | S. cerevisiae deletion strains, locus YML120C, strain ndi1, stronger effect = lower value 1 | S. cerevisiae deletion strains, locus YML124C, strain tub3, stronger effect = lower value 0.998 | S. cerevisiae deletion strains, locus YMR058W, strain fet3, stronger effect = lower value 0.968 | S. cerevisiae deletion strains, locus YMR078C, strain ctf18, stronger effect = lower value 0.989 | S. cerevisiae deletion strains, locus YMR125W, strain sto1, stronger effect = lower value 0.943 | S. cerevisiae deletion strains, locus YMR129W, stronger effect = lower value 0.973 | S. cerevisiae deletion strains, locus YMR205C, strain PFK2, stronger effect = lower value 0.987 | S. cerevisiae deletion strains, locus YMR223W, strain ubp8, stronger effect = lower value 1.03 | S. cerevisiae deletion strains, locus YMR231W, strain pep5, stronger effect = lower value 0.978 | S. cerevisiae deletion strains, locus YMR307W, strain GAS1, stronger effect = lower value 1.34 | S. cerevisiae deletion strains, locus YNL067W, strain RPL9B, stronger effect = lower value 1.02 | S. cerevisiae deletion strains, locus YNL071W, strain lat1, stronger effect = lower value 0.975 | S. cerevisiae deletion strains, locus YNL183C, strain NPR1, stronger effect = lower value 0.956 | S. cerevisiae deletion strains, locus YNL209W, strain ssb2, stronger effect = lower value 0.967 | S. cerevisiae deletion strains, locus YNL233W, strain BNI4, stronger effect = lower value 1.07 | S. cerevisiae deletion strains, locus YNL248C, strain rpa49, stronger effect = lower value 0.975 | S. cerevisiae deletion strains, locus YNL250W, strain rad50, stronger effect = lower value 0.999 | S. cerevisiae deletion strains, locus YNL271C, strain bni1, stronger effect = lower value 1.01 | S. cerevisiae deletion strains, locus YNL298W, strain CLA4, stronger effect = lower value 1.01 | S. cerevisiae deletion strains, locus YNL307C, strain MCK1, stronger effect = lower value 0.994 | S. cerevisiae deletion strains, locus YNL322C, strain KRE1 (second series), stronger effect = lower value 0.979 | S. cerevisiae deletion strains, locus YNL322C, strain KRE1, stronger effect = lower value 1.02 | S. cerevisiae deletion strains, locus YNR049C, strain mso1, stronger effect = lower value 0.961 | S. cerevisiae deletion strains, locus YNR052C, strain pop2, stronger effect = lower value 1 | S. cerevisiae deletion strains, locus YOL006C, strain TOP1, stronger effect = lower value 1.37 | S. cerevisiae deletion strains, locus YOL012C, strain htz1 1.2 | S. cerevisiae deletion strains, locus YOL147C, strain pex11, stronger effect = lower value 0.995 | S. cerevisiae deletion strains, locus YOR001W, strain rrp6, stronger effect = lower value 0.961 | S. cerevisiae deletion strains, locus YOR061W, strain CKA2, stronger effect = lower value 1.03 | S. cerevisiae deletion strains, locus YOR069W, strain VPS5, stronger effect = lower value 1.02 | S. cerevisiae deletion strains, locus YOR070C, strain gyp1, stronger effect = lower value 0.982 | S. cerevisiae deletion strains, locus YOR080W, strain dia2, stronger effect = lower value 0.98 | S. cerevisiae deletion strains, locus YOR083W, strain WHI5, stronger effect = lower value 0.958 | S. cerevisiae deletion strains, locus YOR106W, strain vam3, stronger effect = lower value 0.913 | S. cerevisiae deletion strains, locus YOR136W, strain idh2, stronger effect = lower value 1 | S. cerevisiae deletion strains, locus YOR144C, strain elg1, stronger effect = lower value 0.996 | S. cerevisiae deletion strains, locus YOR184W, strain ser1, stronger effect = lower value 1.02 | S. cerevisiae deletion strains, locus YOR231W, strain MKK1, stronger effect = lower value 1.03 | S. cerevisiae deletion strains, locus YOR265W, strain rbl2, stronger effect = lower value 0.993 | S. cerevisiae deletion strains, locus YOR270C, strain vph1, stronger effect = lower value 0.964 | S. cerevisiae deletion strains, locus YOR290C, strain snf2, stronger effect = lower value 0.934 | S. cerevisiae deletion strains, locus YOR316C, strain cot1, stronger effect = lower value 1 | S. cerevisiae deletion strains, locus YPL051W, strain arl3, stronger effect = lower value 1 | S. cerevisiae deletion strains, locus YPL078C, strain atp4, stronger effect = lower value 0.945 | S. cerevisiae deletion strains, locus YPL106C, strain sse1, stronger effect = lower value 0.964 | S. cerevisiae deletion strains, locus YPL240C, strain hsp82, stronger effect = lower value 0.987 | S. cerevisiae deletion strains, locus YPL241C, strain CIN2, stronger effect = lower value 1.02 | S. cerevisiae deletion strains, locus YPL256C, strain CLN2, stronger effect = lower value 0.994 | S. cerevisiae deletion strains, locus YPR119W, strain clb2, stronger effect = lower value 0.988 | S. cerevisiae deletion strains, locus YPR141C, strain kar3, stronger effect = lower value 0.996 | S. cerevisiae deletion strains, locus YPR163C, strain tif3, stronger effect = lower value 1 | S. cerevisiae deletion strains, locus YPR167C, strain met16, stronger effect = lower value 1.01 | S. cerevisiae deletion strains, strain wtn01, stronger effect = lower value 1.01 | S. cerevisiae strains, strain wild type, stronger effect = lower value 1.07
